Experimental findings from PubChem BioAssay (EPA / NIEHS) are described below.

Molecules are shown by their SMILES. Some structures have more than one record in an assay (separate samples or runs), and their calls can disagree. Calls of active or inactive are those of the source. The calls were made as follows: active = hit-call score of the fitted dose curve at least 0.9, where 1 is the maximum; inactive = score below 0.9.

Read-out in the assay: Human Leukocyte Antigen - DR isotype (HLADR), HLA-DRA (gene 3122)
Kind of assay: BSK_BE3C_HLADR: BioMAP Diversity Plus: BE3C Assay for Human Leukocyte Antigen - DR isotype (HLADR) Biomarker Activity (AID 2283032). The following applies: primary human bronchial epithelial cells; actives raise or lower the signal. The procedure, abridged:
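ELISA read-out of HLA-DR on human lung bronchial epithelial primary cells, measured 24 h post-dosing. Both increases and decreases were scored relative to DMSO vehicle.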
Regarding `O=C(O)C(F)(F)C(F)(F)C(F)(F)C(F)(F)C(F)(F)C(F)(F)C(F)(F)F`, the result was inactive.
Consider `COP(=O)(OC)OC=C(Cl)Cl`, for which the result was inactive.
`COP(=S)(OC)Oc1ccc([N+](=O)[O-])cc1`: the result was inactive.
Consider `O=C(NC(=O)c1c(F)cccc1F)Nc1ccc(OC(F)(F)C(F)OC(F)(F)F)c(Cl)c1` (centres undefined), for which the concentration at half-maximal activity (AC50) is 7.82 µM (active).
Consider `CCc1ccc(C(=O)NN(C(=O)c2cc(C)cc(C)c2)C(C)(C)C)cc1`, for which the outcome was inactive.
In the case of `COC(=O)c1ccccc1S(=O)(=O)NC(=O)N(C)c1nc(C)nc(OC)n1`, the outcome was inactive.
`COC(=O)c1ccccc1CS(=O)(=O)NC(=O)Nc1nc(OC)cc(OC)n1`: the result was inactive.
For the molecule `O=C(O)CCCOc1ccc(Cl)cc1Cl`, the result was inactive.
As to `O=[N+]([O-])/N=C1\NCCN1Cc1ccc(Cl)nc1`, the outcome was inactive.
For the molecule `Cc1[nH]c(=O)n(C(C)(C)C)c(=O)c1Cl`, the outcome was inactive.
`CC(C)(C)C(O)C(Oc1ccc(Cl)cc1)n1cncn1` (centres undefined): the half-maximal activity concentration (AC50) was 24.2 µM (active) and the outcome was inactive.
For `CCOCN(C(=O)CCl)c1c(C)cccc1CC`, the AC50 was 15.3 µM (active).
Regarding `[2H]C1([2H])[n+]2ccccc2-c2cccc[n+]2C1([2H])[2H]`, the result was inactive.
Regarding `CCOc1nc(NC)nc(NC(=O)NS(=O)(=O)c2ccccc2C(=O)OC)n1`, the result was inactive.
For the molecule `Cc1cc(C)nc(NC(=O)NS(=O)(=O)c2ccccc2C(=O)OC2COC2)n1`, the outcome was inactive.
`COc1nn(CSP(=S)(OC)OC)c(=O)s1`: the result was inactive.
`Oc1ccc(Cl)cc1Cc1ccccc1`: the concentration at half-maximal activity (AC50) is 34.7 µM (active) [middle of 7 runs].
With `CCOC1Oc2ccc(OS(C)(=O)=O)cc2C1(C)C` (centres undefined), the AC50 is 24 µM (active).
